Reference: PubChem BioAssay AID720551 (National Center for Advancing Translational Sciences (NCATS), 2013)
The whole screen tested about 340,000 compounds, of which about 1,300 (0.38%) were called active. Many of the other results were omitted from the sample, so actives are more common in it than they were. Values without a mark were called inactive.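 How the source made its calls: active means maximum activity change below -70%; inconclusive means maximum activity change between -70% and -50%; inactive means maximum activity change above -50%.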

biological target: Voltage-gated inwardly rectifying potassium channel KCNH2 (Homo sapiens) (UniProt Q12809); assay: qHTS for Inhibitors of KCHN2 3.1: Wildtype qHTS; conditions: U2OS, BacMam KCNH2, thallium flux FluxOr; at 1.84 µM; stronger effect = lower value
Summary of the method: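 U2OS cells transduced with wild-type KCNH2 virus are loaded with FluxOr dye for 45 min, and thallium flux is measured in kinetic reads before and after stimulation buffer. Rate constants are normalized to DMSO controls.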
On the % scale 0 is the no-effect control and ±100 the full control effect.

Sequence of Voltage-gated inwardly rectifying potassium channel KCNH2 (Homo sapiens) (Q12809 whole entry, looked up): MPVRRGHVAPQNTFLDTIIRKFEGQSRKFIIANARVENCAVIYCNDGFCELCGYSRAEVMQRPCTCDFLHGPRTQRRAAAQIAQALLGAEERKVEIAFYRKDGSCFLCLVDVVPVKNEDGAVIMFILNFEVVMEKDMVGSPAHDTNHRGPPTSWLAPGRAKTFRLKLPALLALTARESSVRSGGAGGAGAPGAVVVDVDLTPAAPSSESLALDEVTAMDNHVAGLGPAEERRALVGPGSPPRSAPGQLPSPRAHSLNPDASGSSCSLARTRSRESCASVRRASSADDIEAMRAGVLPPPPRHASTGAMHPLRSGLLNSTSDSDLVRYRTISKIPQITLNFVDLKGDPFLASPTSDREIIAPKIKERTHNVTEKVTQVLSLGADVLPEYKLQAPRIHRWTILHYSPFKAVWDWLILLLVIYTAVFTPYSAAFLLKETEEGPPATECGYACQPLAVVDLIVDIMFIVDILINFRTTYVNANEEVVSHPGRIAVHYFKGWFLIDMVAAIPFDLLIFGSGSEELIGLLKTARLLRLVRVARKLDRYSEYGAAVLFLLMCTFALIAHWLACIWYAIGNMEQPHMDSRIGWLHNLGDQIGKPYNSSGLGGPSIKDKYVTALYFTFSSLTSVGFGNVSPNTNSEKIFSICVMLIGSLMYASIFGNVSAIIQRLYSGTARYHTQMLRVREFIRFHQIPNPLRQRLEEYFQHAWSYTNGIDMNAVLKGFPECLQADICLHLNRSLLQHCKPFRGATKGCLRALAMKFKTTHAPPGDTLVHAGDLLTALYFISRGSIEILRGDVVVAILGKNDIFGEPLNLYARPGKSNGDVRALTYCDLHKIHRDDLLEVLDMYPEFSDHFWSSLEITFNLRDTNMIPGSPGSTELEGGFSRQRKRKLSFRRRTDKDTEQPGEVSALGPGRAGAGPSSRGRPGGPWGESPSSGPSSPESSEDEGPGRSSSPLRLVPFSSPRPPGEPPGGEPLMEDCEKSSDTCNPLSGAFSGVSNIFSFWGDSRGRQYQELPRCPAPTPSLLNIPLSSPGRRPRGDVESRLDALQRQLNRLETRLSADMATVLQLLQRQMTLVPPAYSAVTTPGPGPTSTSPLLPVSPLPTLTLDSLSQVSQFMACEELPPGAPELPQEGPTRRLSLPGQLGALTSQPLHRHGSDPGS

Row | Compound | activity change
1 | CCN(CC)C(=O)C1=C(C)N(Cc2ccc(F)cc2)C(=O)C(CC(=O)NCc2cccc3ccccc23)C1 (configuration not stated) | 6.51%
2 | COc1ccc(CCNC(=O)CN2C(=O)CCSc3ccccc32)c(OC)c1 | -169% (active)
3 | Cc1cn([C@H]2C[C@H](O)[C@@H](CNC(=O)[C@H](N)Cc3cccnc3)O2)c(=O)[nH]c1=O | -1.56%
4 | O=C(CCc1ccccc1Cl)Nc1ccc(S(=O)(=O)Nc2nccs2)cc1 | -79.2% (active)
5 | O=C(OCc1ccccc1)N1CCC2CC1c1cc(N3CCN(S(=O)(=O)c4cc(Cl)cc(Cl)c4)CC3)ccc12 (configuration not stated) | 3.43%
6 | CCOC(=O)C1(CCOc2ccccc2)CCN(Cc2ccc(C#CCCO)cc2)CC1 | 19.1%
7 | Cc1ccc([C@H]2N[C@]3(CCCN(CC4CCCCC4)C3=O)[C@H]3C(=O)N(Cc4ccccc4)C(=O)[C@@H]23)cc1 | 2.25%
8 | O=C(Nc1cccn(Cc2ccccc2Cl)c1=O)NC1CCCCC1 | -11.4%
9 | O=C(CN1CCN(C/C=C/c2ccccc2)CC1)Nc1ccc(F)cc1F | -155% (active)
10 | CC1CN(C(=O)CCC(=O)NC2CCN(Cc3ccccc3)CC2)c2ccccc2O1 (configuration not stated) | 16.1%
11 | Cc1ccc(S(=O)(=O)NN=C2CC(C)(C)CC(=O)C2(C)C)cc1 | -3.73%
12 | COC(=O)C[C@H]1C[C@@H]2c3cc(NC(=O)Nc4ccccc4)ccc3O[C@@H]2[C@@H](CO)O1 | -0.954%
13 | CCOC(=O)CNC(=O)CN1C(=O)CCSc2ccccc21 | 10.6%
14 | CCN(CC)C(=O)C1=C(C)N(Cc2ccc(C(C)(C)C)cc2)C(=O)C(CC(=O)NCc2cccc3ccccc23)C1 (configuration not stated) | -4.42%
15 | Cc1ccc(S(=O)(=O)N2C[C@]3(O)C[C@@H]4C(=O)N(c5ccccc5)C(=O)[C@@H]4C[C@]3(OC(=O)NC3CC3)C2)cc1 | -7.72%
16 | C[C@H](CO)N1C[C@H](C)[C@@H](CN(C)S(=O)(=O)c2ccc(Oc3ccccc3)cc2)OCc2cn(nn2)CCCC1=O | 10.5%
17 | O=C(OCC(=O)N1CCCCCC1)c1cccc(Cl)c1Cl | 0.263%
18 | O=C1CN(C(=O)COC(=O)c2cnc(Cl)c(Cl)c2)c2ccccc2N1 | 8.42%
19 | COc1cccc(OC)c1C(=O)Nc1c(C(=O)N2CCN(c3ccccn3)CC2)oc2ccccc12 | 3.21%
20 | CCOC(=O)c1ccc2c(c1)nc(C)n2CC | 12.4%
21 | O=C(CCCN1CCc2[nH]c3ccc(F)cc3c2C1)c1ccc(F)cc1 | -94.7% (active)

Row | Compound | activity change
22 | O=c1[nH]nc(Cc2ccccn2)c2ccccc12 | -160% (active)
23 | O=C1OCCC1=COCCCCOC=C1CCOC1=O | 0.218%
24 | COc1ccccc1C(=O)NCc1nnc(SC(C)C(=O)Nc2nccs2)n1C (configuration not stated) | -5.03%
25 | Cc1ccc(C(=O)C(C)OC(=O)Cc2n[nH]c(=O)c3ccccc23)cc1C (configuration not stated) | 5.46%
26 | Cc1ccc(S(=O)(=O)NCCN2CCOCC2)cc1C | -76.1% (active)
27 | CC(NC(=O)c1ccco1)C(=O)Nc1nc(-c2ccccn2)cs1 (configuration not stated) | -212% (active)
28 | COc1ccc(CN2CCN(Cc3ccc(OC)c(OC)c3OC)CC2)cc1 | 38.9%
29 | CCOC(=O)C1CCN(C(=O)c2ccc3c(=O)n4nc(Nc5ccccc5CC)sc4nc3c2)CC1 | -22.8%
30 | CC(C)CC1C(=O)N(Cc2cn(Cc3ccco3)nn2)CCS(=O)(=O)N1Cc1ccc(-c2ccc(Cl)c(Cl)c2)cc1 (configuration not stated) | -32.9%
31 | c1ccc(C2c3[nH]c4ccccc4c3CCN2Cc2cccn2-c2cccnc2)nc1 (configuration not stated) | 5.67%
32 | Cc1noc(C)c1COc1cccc(C(=O)Nc2cccnc2)c1 | 7.71%
33 | O=C(CN1CCN(C(=O)c2ccco2)CC1)Nc1ccc2c(c1)OCO2 | -4.79%
34 | O=C1[C@H]2[C@@H](c3ccc(C(F)(F)F)cc3)N[C@]3(CCCN(Cc4ccc(Cl)cc4)C3=O)[C@H]2C(=O)N1Cc1ccccc1 | -9.13%
35 | COc1ccc(S(=O)(=O)N2CCN(CC(=O)N3CCNC3=O)CC2)cc1OC | -3.77%
36 | C[C@@H]1CN([C@H](C)CO)C(=O)c2cc(-c3ccc(F)cc3)cnc2O[C@H]1CN(C)C(=O)c1ccc(F)cc1 | 16.3%
37 | COc1ccc(C(=O)Nc2sc(C)c(C)c2CN2CCOCC2)cc1 | -3.94%
38 | Cc1ccc(C=O)c([B-](F)(F)F)c1 | -18.6%
39 | COc1ccc([C@H]2N[C@]3(CCCN(CC4CCCCC4)C3=O)[C@H]3C(=O)N(C)C(=O)[C@@H]23)cc1 | 14.1%
40 | Cc1cc2ccccn2c1C(=O)c1cccc(F)c1 | -0.532%
41 | CCCOc1cccc(C(=O)NCCCNC(=O)c2cccnc2)c1 | -0.846%
42 | Fc1ccc2[nH]c3c(N4CCN(Cc5ccc6c(c5)OCO6)CC4)ncnc3c2c1 | 22.8%
